# In the supplement of paper PMC8728848:
# The sample as a whole holds a higher share of the strongest signals than the screen did.
# B1: LERP (Drosophila melanogaster), B7Z0Q8 (protein)
# chain: MRCSLQKDCAAPTQENFRQMRFPIVISLLLLLFCSGESVAADAANQLKFSTTECKLKEPIYGSTFDFSGLHSDLAHVVKSMNIGGDQFEFNICGNLSRTCNGESNVAACLKRQGKEYILGRQHELFYNNGNMFLKYKSGAKCDNGTADKPNYQLHVMFSCDYTLDAQPMHVTPYANEVCSFYISYRTPLACLSIPEGLQSNSCRVGDTKSNGTFDLMPLSDSNYHTSNRQGAFFVINVCKPVLYGENSMCPAGSSVCLFDSKATNPKERFINFGNVQTHPVVEKGQLLLRHESPTPCAKNSSANYTSVIYFSCDKFIRNAHPEFAGLGADSCTYQFNFATPLACNDLKPCTAFTSTNELLDLSSLSSKPARTLLKDGKNYTIAVCAHAGAPCQENGGACYEQNSTTISLGNSNSQLRFNQTGSLYLLYEDGAECSTATGMRRWSTKIEFVCANNATKDNGASTAGGSDSLKIIEDSNCQLLIQYQTPLACREPIRCKATTYVDHTNDGLGSSGDELIDLTPLISATDNYEARVELPASMEHLVPKTTKFFLNVCRPLVPKYQLGCAGGSAACMAKVTAAGAPEEERSMGFPLVSLTQRNRTFAELAYLKGDPCPTDNTSELSTHILFNCNMRAGRGQPVLRSVEDCAYRFEWETNVFCPPHECTFSADTCDLVHDELGRRFNFKSAPFTKDGKIEIDYNATKMSVNICGAHRKAMTDYSQALVNIFFTHESPNCGREGTMNVQIRLICSDQTESSSTISSDQQCNLLYVQRTPSICEFLSLGATQQNFESNGSTSSSTSSSSTSTTTSTTTQASPAGKPTKAATSTTTTTVGPDPAATPIGPTASVGTILGAILSVTFCVTCLGLLAFSPARRQRIRRLFRRSNSAVRYSRVQSNEEANLLLEPNGEFTESDDDMLL
# Assays:
# Experiment in all cases: glycan array binding signal (z-score within array); higher = stronger binding
# Conditions in all cases: glycan notation: IUPAC condensed, linker removed
# [1] = molecular target: Fuc(a1-2)Gal(b1-4)Glc
# Summary of the method: (§1)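 Negative Z-scores can be read as non-binding. The Z-score is calculated within each array and then averaged across arrays of one protein sequence at different concentrations or buffers and across linkers. Arrays, 3228 in all, were curated from the Consortium for Functional Glycomics database and kept only where the protein sequence was available.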
# [2] = molecular target: Fuc(a1-2)Gal(b1-4)GlcNAc(b1-3)Gal(b1-4)GlcNAc
# Summary of the method: as §1
# [3] = molecular target: Fuc(a1-2)Gal6S(b1-4)GlcNAc
# Summary of the method: as §1
# [4] = molecular target: Fuc(a1-2)[GalNAc(a1-3)]Gal(b1-4)GlcNAc
# Summary of the method: as §1
# [5] = molecular target: Fuc(a1-2)[GalNAc(a1-3)]Gal(b1-4)[Fuc(a1-3)]GlcNAc
# Summary of the method: as §1
# [6] = molecular target: Gal(a1-3)Gal(b1-3)GlcNAc
# Summary of the method: as §1
# [7] = molecular target: Gal(a1-3)GalNAc
# Summary of the method: as §1
# [8] = molecular target: Gal(a1-4)Gal(b1-4)GlcNAc(b1-3)Gal(b1-4)Glc
# Summary of the method: as §1
# [9] = molecular target: Gal(a1-4)GlcNAc
# Summary of the method: as §1
# [10] = molecular target: Gal(b1-3)[Fuc(a1-4)]GlcNAc(b1-2)Man(a1-3)[Gal(b1-3)[Fuc(a1-4)]GlcNAc(b1-2)Man(a1-6)]Man(b1-4)GlcNAc(b1-4)[Fuc(a1-6)]GlcNAc
# Summary of the method: as §1
# [11] = molecular target: Gal(b1-3)[Neu5Ac(a2-6)]GalNAc
# Summary of the method: as §1
# [12] = molecular target: Gal(b1-4)Glc6S
# Summary of the method: as §1
# [13] = molecular target: Gal(b1-4)GlcNAc(b1-3)GalNAc
# Summary of the method: as §1
# [14] = molecular target: Gal(b1-4)GlcNAc(b1-3)[Gal(b1-4)GlcNAc(b1-6)]Gal(b1-4)GlcNAc
# Summary of the method: as §1
# [15] = molecular target: Gal3S(b1-4)GlcNAc
# Summary of the method: as §1
# [16] = molecular target: Gal3S(b1-4)[Fuc(a1-3)]Glc6S
# Summary of the method: as §1
# [17] = molecular target: Gal4S6S(b1-4)GlcNAc
# Summary of the method: as §1
# [18] = molecular target: GalNAc(a1-3)GalNAc
# Summary of the method: as §1
# [19] = molecular target: GlcA(b1-3)Gal
# Summary of the method: as §1
# [20] = molecular target: GlcNAc(a1-4)Gal(b1-4)GlcNAc(b1-3)Gal(b1-4)[Fuc(a1-3)]GlcNAc(b1-3)Gal(b1-4)[Fuc(a1-3)]GlcNAc
# Summary of the method: as §1
# [21] = molecular target: GlcNAc(b1-2)Man(a1-3)[GlcNAc(b1-2)Man(a1-6)]Man(b1-4)GlcNAc(b1-4)[Fuc(a1-6)]GlcNAc
# Summary of the method: as §1
# [22] = molecular target: GlcNAc3Prop(b1-4)GlcNAc
# Summary of the method: as §1
# [23] = molecular target: Kdn(a2-3)Gal(b1-3)GlcNAc
# Summary of the method: as §1
# [24] = molecular target: Man(a1-2)Man(a1-2)Man(a1-3)Man
# Summary of the method: as §1
# [25] = molecular target: Man(a1-3)[Man(a1-6)]Man
# Summary of the method: as §1
# [26] = molecular target: Man(a1-3)[Man(a1-6)]Man(b1-4)GlcNAc(b1-4)GlcNAc
# Summary of the method: as §1
# [27] = molecular target: Neu5Ac(a2-3)Gal
# Summary of the method: as §1
# [28] = molecular target: Neu5Ac(a2-3)Gal(b1-3)GalNAc
# Summary of the method: as §1
# [29] = molecular target: Neu5Ac(a2-3)Gal(b1-3)[Neu5Ac(a2-3)Gal(b1-4)]GlcNAc
# Summary of the method: as §1
# [30] = molecular target: Neu5Ac(a2-3)Gal(b1-4)GlcNAc(b1-3)GalNAc
# Summary of the method: as §1
# [31] = molecular target: Neu5Ac(a2-3)Gal(b1-4)GlcNAc6S
# Summary of the method: as §1
# [32] = molecular target: Neu5Ac(a2-3)Gal(b1-4)[Fuc(a1-3)]GlcNAc
# Summary of the method: as §1
# [33] = molecular target: Neu5Ac(a2-3)Gal(b1-4)[Fuc(a1-3)]GlcNAc(b1-6)[Gal(b1-3)]GalNAc
# Summary of the method: as §1
# [34] = molecular target: Neu5Ac(a2-6)Gal(b1-4)GlcNAc(b1-3)Gal(b1-4)[Fuc(a1-3)]GlcNAc(b1-3)Gal(b1-4)[Fuc(a1-3)]GlcNAc
# Summary of the method: as §1
binder,measurement,setting,value
B1,glycan array binding signal (z-score),[1],-1.18
same,glycan array binding signal (z-score),[2],0.534
same,glycan array binding signal (z-score),[3],-0.168
same,glycan array binding signal (z-score),[4],0.43
same,glycan array binding signal (z-score),[5],1.65
same,glycan array binding signal (z-score),[6],-0.704
same,glycan array binding signal (z-score),[7],-0.56
same,glycan array binding signal (z-score),[8],2.8
same,glycan array binding signal (z-score),[9],-0.583
same,glycan array binding signal (z-score),[10],5.88
same,glycan array binding signal (z-score),[11],-0.837
same,glycan array binding signal (z-score),[12],-0.389
same,glycan array binding signal (z-score),[13],0.146
same,glycan array binding signal (z-score),[14],-0.458
same,glycan array binding signal (z-score),[15],-0.01
same,glycan array binding signal (z-score),[16],1.16
same,glycan array binding signal (z-score),[17],0.955
same,glycan array binding signal (z-score),[18],-0.435
same,glycan array binding signal (z-score),[19],-0.753
same,glycan array binding signal (z-score),[20],3.64
same,glycan array binding signal (z-score),[21],6.93
same,glycan array binding signal (z-score),[22],-0.064
same,glycan array binding signal (z-score),[23],-0.084
same,glycan array binding signal (z-score),[24],5.38
same,glycan array binding signal (z-score),[25],-0.079
same,glycan array binding signal (z-score),[26],2.66
same,glycan array binding signal (z-score),[27],-0.653
same,glycan array binding signal (z-score),[28],0.949
same,glycan array binding signal (z-score),[29],-0.204
same,glycan array binding signal (z-score),[30],0.38
same,glycan array binding signal (z-score),[31],0.734
same,glycan array binding signal (z-score),[32],-1.2
same,glycan array binding signal (z-score),[33],2.71
same,glycan array binding signal (z-score),[34],-0.095
